Source: PubChem BioAssay (National Center for Advancing Translational Sciences (NCATS))
The list is not random: actives were taken first. Their share in the collection is about 10%.
HEK293 tox: Cytotoxic Profiling in HEK 293 Cell Line of Diverse Libraries Using Quantitative High-Throughput Screening | HEK 293 viability, ATP luminescence (CellTiter-Glo), 48-72 h | Potency, µM (highest dose often 115 µM), without a hit: at the highest dose activity change, negative = cytotoxicity, actives largely listed as inhibitors | 6.6% of 94,000 active | AID 1345083, 2018; note: nearly all actives have a fitted effect of over 60% in size
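Read-out: CellTiter-Glo ATP luminescence. Cells: HEK 293, 250 cells/well. Exposure: 48 or 72 hr, 37 degree Celsius.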
FLuc inh: Firefly luciferase inhibition profiling of diverse chemical library using quantitative high-throughput screening; Potency, µM (highest dose often 115 µM), hits mostly inhibitors; AID 1347043, 2019; purified P. pyralis luciferase, luminescence, biochemical; Luciferin 4-monooxygenase (Photinus pyralis), P08659; 2.5% of 76,000 active; note: nearly all actives have a fitted effect of over 65% in size
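Purified P. pyralis luciferase (10nM final) in 50mM Tris acetate pH 7.5, 10mM Mg acetate, 0.01% Tween-20, 0.05% BSA with 10uM D-luciferin and 10uM ATP. Compounds titrated qHTS. Luminescence imaged on CCD.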
NIH3T3 tox: Cytotoxic Profiling in NIH 3T3 Cell Line of Diverse Libraries Using Quantitative High-Throughput Screening; NIH 3T3 viability, CellTiter-Glo ATP luminescence, 48-72 h; AID 1345082, 2018; 4.3% of 94,000 active; Potency, µM (doses to about 96.7 µM), for the others: top-dose activity change, negative = cytotoxicity, usual class: inhibitors; note: nearly all actives have a fitted effect of over 55% in size
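First NIH 3T3 cells are plated at 400 cells/well; next compound is pinned in; then plates incubate 48 or 72 hr at 37 °C; finally CellTiter-Glo is added and luminescence read after 10 min.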
hNpr1 antagonist: Natriuretic polypeptide receptor (hNpr1) antagonism - Primary qHTS. HEK293 hNpr1 GloSensor cGMP, ANP-stimulated luminescence. Potency, µM (doses to about 46.3 µM), without a hit: top-dose activity change, negative = inhibition, usual class: inhibitors. 1.6% of 76,000 active; calls by dose curve; note: nearly all actives have a fitted effect of over 60% in size
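Compound pre-incubated 30 min at room temperature on GloSensor-loaded HEK293 cells stably carrying hNpr1 and the pGS-40F cGMP biosensor. Stimulation uses hNppA at 0.1 nM final; luminescence is taken at baseline and 20 min post-agonist.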
GPT2 inh: Primary qHTS assay for inhibitors of Glutamate pyruvate transaminase 2 (GPT2); Potency, µM (titrated, usually from 57.7 µM), for the others: at the top dose activity change, negative = inhibition, usual class: inhibitors; AID 1671188, 2021; 0.25% of 100,000 active; Alanine aminotransferase 2 (Homo sapiens), Q8TD30; Recombinant GPT2, coupled pyruvate oxidase/HRP Amplex Red fluorescence; note: nearly all actives have a fitted effect of over 60% in size
Target sequence (Q8TD30 whole entry, looked up): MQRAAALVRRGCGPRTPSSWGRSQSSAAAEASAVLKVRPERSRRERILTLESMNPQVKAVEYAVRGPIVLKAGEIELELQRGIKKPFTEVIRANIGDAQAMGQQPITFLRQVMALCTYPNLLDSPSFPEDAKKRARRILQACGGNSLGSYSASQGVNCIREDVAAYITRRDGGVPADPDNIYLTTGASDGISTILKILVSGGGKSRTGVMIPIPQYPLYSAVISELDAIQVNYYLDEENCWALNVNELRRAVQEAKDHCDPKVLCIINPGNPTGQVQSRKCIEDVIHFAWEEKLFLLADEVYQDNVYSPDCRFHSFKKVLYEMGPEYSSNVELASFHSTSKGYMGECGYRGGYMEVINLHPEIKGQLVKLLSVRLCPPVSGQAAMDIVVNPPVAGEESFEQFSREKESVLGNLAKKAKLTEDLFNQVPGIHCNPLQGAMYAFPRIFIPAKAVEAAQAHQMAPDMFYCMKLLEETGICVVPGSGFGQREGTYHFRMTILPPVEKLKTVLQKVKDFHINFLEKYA
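Fluorescence of coupled pyruvate oxidase/HRP/Amplex Red system (50uM Amplex, 30 min, dark) reports pyruvate formed by GPT2. Enzyme reaction: 10ng/uL GPT2, 2mM L-alanine, 250uM a-KG, 30 min room temperature, pH 7.5; 50uM AOA control.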
Starred values were filed as active, the others as inactive; i = inactive; ? = inconclusive; nt = not tested or not shown; [ ] = dose if it differs, or a comment. Unless noted, calls come from the whole dose curve; as a rule, active = well fitted curve in the direction sought with a large enough effect; inconclusive = small, poorly fitted or top-dose-only effect, or another doubt; inactive = no such curve, though single readings can be large; an effect the other way counts as inactive or inconclusive. % is set by controls: 0 for no effect and ±100 for the full control effect; potency is the fitted concentration of half-maximal effect.

SMILES	HEK293 tox	FLuc inh	NIH3T3 tox	hNpr1 antagonist	GPT2 inh
CN(C)C(=O)C1CCCCN1Cc1ccc(-c2cccs2)cc1 (centres undefined)	?	nt	?	nt	-1%[88.5 µM]
Cc1noc(C)c1S(=O)(=O)N1CCOc2ccc(CN3CCOCC3)cc2C1	-12%	nt	-35%	nt	-28%
COc1ccccc1Nc1ccnc(N2CCN(C(=O)c3cccc(Cl)c3)CC2)n1	?	nt	?	nt	i
CC(C)(C)c1cc(C[C@H]2CNCC[C@H]2CC(=O)Nc2ccccc2)no1	?	i	112µM*	-16%[70.6 µM]	1%[88.5 µM]
O=C(NCCn1cccc1-c1nc(-c2ccc3c(c2)OCO3)no1)c1ccc2c(c1)OCO2	-7%	10µM*	-8%	-17%	i
Cc1noc(-c2ccc(OC3CN(C(=O)c4sccc4C)C3)cc2)n1	?	i	?	?	?
O=C1N(CC2CCOCC2)CCOC12CCN([S+](=O)([O-])c1cccs1)CC2	-19%[172 µM]	i	?	-2%[70.6 µM]	-5%[88.5 µM]
O=C(c1ccc(C(F)(F)F)cc1)N1CCCC(C(=O)N2CCC(c3nc4ncccc4[nH]3)CC2)C1 (centres undefined)	-7%	nt	-7%	nt	2%
COc1ccc(-c2nccc3c(=O)cc(-c4cccnc4)oc23)cc1OC	-7%[172 µM]	i	22µM*	0%[70.6 µM]	4%[88.5 µM]
CSc1ccc(-c2cccc(C(=O)NCCNC(=O)Nc3ccc(Cl)cc3)c2)cc1	?	nt	?	nt	i
COc1ccccc1-c1cccc(CN2CCCC(C(=O)NCc3cccc(Cl)c3)C2)c1 (centres undefined)	14µM*	nt	32µM*	nt	i
c1ccc(CCCc2noc(-c3ccc(N4CCOCC4)nc3)n2)cc1	?	i	-14%	-24%	i
C#CCNC(=O)C1CCCN1C(=O)c1cccc(-c2cccnc2)c1 (centres undefined)	-1%	nt	-20%	nt	nt
O=C1c2cnc(-c3ccc(F)cc3F)nc2OCCN1Cc1ccc(F)cc1F	?	i	-2%[138 µM]	5%[70.6 µM]	-11%[88.5 µM]
COc1ccc(F)cc1-c1cccc(C(=O)NCCNC(=O)c2ccc(Cl)nc2)c1	40µM*	nt	?	nt	-6%
COC(=O)[C@@H]1Cc2ncn(Cc3ccccc3)c2CN1C(=O)c1ccc(OC)cc1	-27%[172 µM]	i	-30%[174 µM]	-2%[70.6 µM]	4%[88.5 µM]
C[C@@H]1O[C@@H](O[C@H]2[C@H](Oc3cc(O)c(C(=O)CCc4ccc(O)cc4)c(O)c3)O[C@H](CO)[C@@H](O)[C@@H]2O)[C@H](O)[C@H](O)[C@H]1O	nt	nt	nt	nt	7.1µM*
O=C(c1ccncc1)N1CCCC(CCc2ccc(F)cc2)C1 (centres undefined)	40µM*	i	?	?	-4%
CNC(=O)c1cc(C2CC2)nc2c1c(C1CCCN1[S+](=O)([O-])C(C)C)nn2C (centres undefined)	3%	nt	-28%	nt	nt
COCCNCc1ccc(-c2cccc(Cl)c2)o1	-11%	i	-5%	-4%	-10%
COc1cc(-c2onc(C)c2C(=O)NCCC(c2ccccc2)c2ccccc2)cc(OC)c1OC	35µM*	i	?	-21%	-10%
Cc1ccc(NC(=O)N2CCc3c(C(=O)NCCCN4CCCC4=O)cccc32)cc1	45µM*	0.28µM*	?	1.4µM*	-7%
c1ncc(-c2ccc(-c3noc([C@@H]4CCCN4Cc4ccc5c(c4)OCO5)n3)cn2)cn1	?	i	-35%[138 µM]	-5%[70.6 µM]	0%[88.5 µM]
COc1ccc(Nc2ccnc(N3CCCC(C(=O)NCc4cccc(F)c4)C3)n2)cc1 (centres undefined)	13µM*	nt	16µM*	nt	2%
Cc1noc(C)c1-c1cc2c(c(-c3ccccc3Oc3ccccc3)c1)C(=O)N(C)C2	?	i	13µM*	-23%[70.6 µM]	?
SMILES	HEK293 tox	FLuc inh	NIH3T3 tox	hNpr1 antagonist	GPT2 inh
N#Cc1cccc(CN2CC3(COCC(=O)N(Cc4cccc(OC(F)(F)F)c4)C3)C2)c1	?	i	28µM*	-7%	1%
CC(C)(CNC(=O)c1cccc(-c2noc(C(F)(F)F)n2)c1)c1coc(-c2ccccc2)n1	nt	nt	nt	nt	i
COc1cccc(C(=O)N2CCc3nc(-c4ccccc4)nc(-c4ccc(Cl)cc4)c3C2)c1	40µM*	i	?	5%	i
Cc1nn2c(c1-c1ccccc1N1CCCC1)N(C(=O)c1cccc(N(C)C)c1)CCC2	89µM*	i	?	-5%[70.6 µM]	0%[88.5 µM]
CN(Cc1ccccc1)C(=O)C1(c2ccc(NC(=O)C3CC3)cc2)CCCCC1	35µM*	i	?	-20%	i
COc1ccc(OC)c(NC(=O)c2cc3n(n2)CC(c2ccc4c(c2)OCO4)OC3)c1 (centres undefined)	?	i	-20%	1%	i
CCc1cnc(N)nc1N1CCC(Oc2ccc(F)cc2)CC1	?	i	?	-15%	-8%
COc1ccc2c(c1)C(CNCc1ccccc1)=CC(C)(C)CO2	?	nt	-28%	nt	nt
Cn1nc(C(=O)N2CCC3(CC2)N=C(c2ccccc2)NO3)c2ccccc21	?	35µM*	-3%	-4%	i
COc1ccc([C@@H]2N[C@H](C(=O)O)Cc3c2[nH]c2ccccc32)cc1CN1CCN(c2ccccc2F)CC1	nt	nt	nt	nt	i
CN(C)c1ccc2ncc(Nc3cc(F)cc(N4CCOCC4)c3)n2n1	?	?	?	2%[70.6 µM]	i
COc1cc(C(=O)NC[C@@H]2CC[C@H]3C[C@@H]2C3(C)C)nc2ccccc12	?	i	?	7%[70.6 µM]	-21%[88.5 µM]
COc1ccc(-c2nnc(C[C@@H]3C[C@@H](C(C)C)[C@H](CN(C)CCc4ccccn4)C=C3C)o2)cc1	22µM*	i	35µM*	-8%	?
Cn1ccnc1CN1C(=O)CO[C@H]2CN(CCCc3ccccc3)C[C@H]21	?	i	112µM*	-25%[70.6 µM]	3%[88.5 µM]
O=C(NC[C@H]1COCc2nc3cc(C(F)(F)F)ccc3n21)C1CC1	?	i	-24%[138 µM]	-4%[70.6 µM]	i
O=C(Nc1ccccc1)[C@@H]1OCCN(C2CC2)[C@H]1c1ccccc1	-24%	nt	-13%	nt	i
O=C(Cc1ccc2c(c1)OCO2)N1CCOCC2(CN(Cc3cc(F)cc(F)c3)C2)C1	56µM*	i	35µM*	4%[70.6 µM]	-9%[88.5 µM]
COCCn1c(C)nnc1-c1cc(-c2ccccc2Oc2ccccc2)ccn1	?	i	?	-7%[70.6 µM]	0%[88.5 µM]
C[S+](=O)([O-])N1CCCC1C(=O)N1CCC(N2Cc3ccccc3C2=O)CC1 (centres undefined)	-2%	nt	3%	nt	1%
